15-hLO-2 inh: inhibitors of human 15-lipoxygenase 2 (ALOX15B); O15296; purified 15hLO-2, xylenol orange hydroperoxide absorbance; Potency, µM (series often up to 57.1 µM), without a hit: at the top dose activity change, negative = inhibition, most hits filed as inhibitors; actives 0.56% (n = 110,000); AID 881; note: % is set by controls: 0 for no effect and ±100 for the full control effect; nearly all actives have a fitted effect of over 60% in size
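Purified human 15hLO-2 (50 nM final) preincubated with compounds 15 min at room temperature in 25 mM Hepes pH 7.5, 0.01% Triton X-100, then 45 uM arachidonic acid added for 90 min; hydroperoxide detected via ferrous/xylenol orange, 573/405 nm absorbance ratio.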
Casp1 inh: allosteric or competitive inhibitors of human caspase-1 | Caspase-1 enzyme, Ac-WEHD-AFC fluorogenic rate | actives 0.03% (n = 75,000) | P29466 | Potency, µM (highest dose often 57.5 µM), without a hit: at the top dose activity change, negative = inhibition, most hits filed as inhibitors;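 note: plate controls were vehicle for no effect and no substrate for full effect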
Target sequence (P29466 120-297 limits assumed): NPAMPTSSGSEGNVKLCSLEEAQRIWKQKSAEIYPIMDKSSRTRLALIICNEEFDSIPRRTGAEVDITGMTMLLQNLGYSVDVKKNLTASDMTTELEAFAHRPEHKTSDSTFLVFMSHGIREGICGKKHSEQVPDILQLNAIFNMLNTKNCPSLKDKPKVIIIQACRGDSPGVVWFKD
Target sequence (P29466 317-404 limits assumed): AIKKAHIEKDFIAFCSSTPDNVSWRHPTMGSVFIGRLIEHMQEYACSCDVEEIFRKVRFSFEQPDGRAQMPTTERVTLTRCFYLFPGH
USP2a inh: inhibitors of human ubiquitin-specific protease USP2a; O75604; USP2a enzymatic assay, qHTS inhibition; Potency, µM (series often up to 38.3 µM), without a hit: at the highest dose activity change, negative = inhibition, usual class: inhibitors; actives 0.1% (n = 60,000); AID 927; note: nearly all actives have a fitted effect of over 60% in size
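20 nM USP2 core + cpd, 30 min RT; add 20 nM Ub-PLA2/20 uM NBD C6-HPC; read Ex460/Em535 at 0 h and 2.5 h. Normalized to NEM; qHTS curve fit/classification.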
UbGFP stabilizer: inhibits proteasome, raising ubiquitin-GFP reporter fluorescence | Ubiquitin-GFP reporter cells, proteasome inhibition, GFP fluorescence; response scale: untreated = 0%, 10 µM MG-132 = 100% | Potency, µM (titrated, usually from 45.9 µM), for the others: at the top dose activation (GFP accumulation), most hits filed as activators | 67,000 tested, under 10 active; active = well fitted activation curve with a large enough effect, not every such curve was filed as active; inconclusive = small, poorly fitted or top-dose-only effect, or another doubt; inactive = no such curve, though single readings can be large or run the other way
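Proteasome block read as GFP accumulation: ubiquitin(G76V)-GFP U2OS cells exposed to compound (2.9 nM–46 uM) for 4 hr at 37 C. Normalization used untreated cells as 0% and 10 uM MG-132 as 100%; concentration-response curves fitted.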
Casp7 inh: caspase-7 (human) inhibition, allosteric or competitive; Potency, µM (top dose mostly 57.5 µM), for inactives: at the highest dose activity change, negative = inhibition, hits mostly inhibitors; actives 0.02% (n = 75,000); P55210; recombinant caspase-7, Ac-DEVD-AFC fluorescence rate; active = well fitted inhibition curve with a large enough effect in the main read-out, with a control signal flat, not every such curve was filed as active; inconclusive = small, poorly fitted or top-dose-only effect, or a change in a side signal; note: % of control where 0% means no effect
Target sequence (P55210 24-198 limits assumed): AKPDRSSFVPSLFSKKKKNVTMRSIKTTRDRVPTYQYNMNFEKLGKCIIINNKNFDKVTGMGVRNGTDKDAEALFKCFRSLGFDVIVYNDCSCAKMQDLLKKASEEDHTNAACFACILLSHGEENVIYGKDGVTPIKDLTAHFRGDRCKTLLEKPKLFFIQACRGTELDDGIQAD
Target sequence (P55210 207-303 limits assumed): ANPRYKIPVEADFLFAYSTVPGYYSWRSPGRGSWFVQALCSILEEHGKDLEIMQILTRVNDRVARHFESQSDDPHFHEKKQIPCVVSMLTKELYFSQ
ALOX15 inhib: inhibitors of human 15-lipoxygenase (ALOX15); P16050; purified 15hLO-1, xylenol orange hydroperoxide absorbance; Potency, µM (highest dose often 57.1 µM), for the others: at the highest dose activity change, negative = inhibition, most hits filed as inhibitors; actives 1.4% (n = 74,000); AID 887; note: % is set by controls: 0 for no effect and ±100 for the full control effect; nearly all actives have a fitted effect of over 55% in size
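Purified human 15hLO-1 (40 nM) in 25 mM Hepes pH 7.5, 0.01% Triton X-100, preincubated 15 min RT with compound, then 50 uM arachidonic acid for 6 min. Hydroperoxide read by ferrous/xylenol orange, 30 min; 573/405 nm absorbance ratio gave progress.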
Numbers without * were called inactive; [ ] = remark or other dose. Shown is part of a subset that was picked to be rich in hits. Unless noted, calls come from the whole dose curve; as a rule, active = well fitted curve in the direction sought with a large enough effect; inconclusive = small, poorly fitted or top-dose-only effect, or another doubt; inactive = no such curve, though single readings can be large; an effect the other way counts as inactive or inconclusive. Potency is the fitted concentration of half-maximal effect.

How did Cc1ccc(NS(=O)(=O)c2ccc(NC(=O)c3ccc(Br)o3)cc2)c(C)c1 do in these assays?
15-hLO-2 inh: -2.8%[11.4 µM]; Casp1 inh: 0.2%; USP2a inh: 45.8%; UbGFP stabilizer: 6.0%; Casp7 inh: 0.7%; ALOX15 inhib: 15.8µM*

How did Cc1ccc(/C=c2\sc3nc(-c4cccs4)nn3c2=O)o1 do in these assays?
15-hLO-2 inh: -21.5%; Casp1 inh: 2.3%; USP2a inh: 40.6%; UbGFP stabilizer: 22.5%; Casp7 inh: 1.5%; ALOX15 inhib: 12.6µM*

What do the screens show for `COc1ccc2c3c(cccc13)N(C)N=C2C`?
15-hLO-2 inh: 2.51µM*

What do the screens show for `Brc1ccc2c(c1)c1nc3ccccc3nc1n2CCN1CCOCC1`?
Casp1 inh: -5.6%; UbGFP stabilizer: 0.3%; Casp7 inh: -9.1%; ALOX15 inhib: 31.6µM*

How did C/C=C(/C(=C/C)c1ccc(O)cc1)c1ccc(O)cc1 do in these assays?
15-hLO-2 inh: 15.8µM*; Casp1 inh: -0.3%; USP2a inh: -17.0%; Casp7 inh: -0.8%; ALOX15 inhib: 25.1µM*

What do the screens show for `Cc1cc(C)c2cc(CN(Cc3ccc4c(c3)OCO4)Cc3nnnn3Cc3ccco3)c(=O)[nH]c2c1`?
15-hLO-2 inh: 6.3%; Casp1 inh: inconclusive; USP2a inh: 32.9%; UbGFP stabilizer: 1.3%; Casp7 inh: inconclusive; ALOX15 inhib: 10µM*

How did Nc1nc2ccc(Cl)cc2c2nc(-c3ccco3)nn12 do in these assays?
15-hLO-2 inh: 4.1%; Casp1 inh: -0.1%; USP2a inh: 4.8%; UbGFP stabilizer: -0.4%; Casp7 inh: -2.5%; ALOX15 inhib: 17.9%

How did CCCCCc1nnc(NC(=O)C2CCCO2)s1 (configuration not stated) do in these assays?
15-hLO-2 inh: -10.7%; Casp1 inh: 0.2%; USP2a inh: -1.4%; UbGFP stabilizer: 1.5%; Casp7 inh: 0.3%; ALOX15 inhib: 0.2%

Results for COc1cccc2c1C(=O)c1c(O)c3c(c(O)c1C2=O)C[C@@](O)(C(=O)CO)C[C@@H]3OC1C[C@@H](N)[C@H](O)[C@H](C)O1 (some centres not stated) ?
15-hLO-2 inh: 73.0%[0.0915 µM]

How did CC1=C(SCCC#N)S/C(=C2\SC(C)=C(SCCC#N)S2)S1 do in these assays?
15-hLO-2 inh: inconclusive; Casp1 inh: -3.9%; USP2a inh: 5.4%; UbGFP stabilizer: -8.5%; Casp7 inh: -0.4%; ALOX15 inhib: 12.6µM*

What do the screens show for `O=C(O)C/C=C\CC(=O)O`?
15-hLO-2 inh: 15.6%[11.4 µM]; Casp1 inh: 0.2%[11.5 µM]; UbGFP stabilizer: 22.5%[9.17 µM]; Casp7 inh: -0.4%[11.5 µM]; ALOX15 inhib: inconclusive

Results for O=C(O)c1nnsc1-c1ccc(-c2snnc2C(=O)O)cc1 ?
15-hLO-2 inh: -5.4%[11.4 µM]; Casp1 inh: -2.1%[11.5 µM]; UbGFP stabilizer: -4.6%[9.17 µM]; Casp7 inh: -2.4%[11.5 µM]; ALOX15 inhib: -26.7%[11.4 µM]

Results for COc1cc2[nH]c(=S)n(CC3CCCO3)c(=O)c2cc1OC (configuration not stated) ?
15-hLO-2 inh: 0.5%; Casp1 inh: -0.3%; USP2a inh: 10.3%; UbGFP stabilizer: -7.5%; Casp7 inh: 0.7%; ALOX15 inhib: -4.0%

How did CN1CCN([C@@H]2Cc3ccccc3Sc3ccc(Cl)cc32)CC1 do in these assays?
15-hLO-2 inh: 43.0%; Casp1 inh: -0.3%; USP2a inh: 13.2%; UbGFP stabilizer: -3.3%; Casp7 inh: -1.6%; ALOX15 inhib: -16.4%

Results for O=C(O)[C@@H]1CCCN[C@H]1C(=O)O ?
15-hLO-2 inh: -3.4%; Casp1 inh: 3.2%; USP2a inh: 4.6%; UbGFP stabilizer: -3.2%; Casp7 inh: 0.5%; ALOX15 inhib: 5.2%

How did O=c1c(O)c(-c2ccc(O)c(O)c2)oc2c(OC[C@H]3O[C@@H](O)[C@@H](O)[C@H](O)[C@@H]3O)c(O)cc(O)c12 do in these assays?
UbGFP stabilizer: 2.1%

How did COC(=O)c1ccc2ncccc2c1 do in these assays?
15-hLO-2 inh: -4.8%; Casp1 inh: -1.2%; USP2a inh: 8.1%; UbGFP stabilizer: 7.1%; Casp7 inh: 0.1%; ALOX15 inhib: 7.94µM*

How did COc1ccccc1N1CCN(C/C=C/c2ccc(N(C)C)cc2)CC1 do in these assays?
15-hLO-2 inh: 37.9%; Casp1 inh: -1.6%; USP2a inh: 10.2%; UbGFP stabilizer: -4.2%; Casp7 inh: -0.2%; ALOX15 inhib: 25.1µM*

How did O=C1OC(=O)[C@@H]2[C@@H]1[C@@H]1CC[C@H]2O1 do in these assays?
15-hLO-2 inh: 2.8%; Casp1 inh: 3.1%; USP2a inh: -1.3%; UbGFP stabilizer: -5.2%; Casp7 inh: 0.6%; ALOX15 inhib: 18.7%

What do the screens show for `Cc1cccc2cc(C#N)c(N3CCN(C)CC3)nc12`?
15-hLO-2 inh: 12.3%; Casp1 inh: -11.2%; USP2a inh: 40.6%; UbGFP stabilizer: 5.7%; Casp7 inh: -8.9%; ALOX15 inhib: 10.8%

What do the screens show for `O=C(c1ccc(Br)o1)N1CCN(c2ccc3nnc(-c4ccccc4)n3n2)CC1`?
15-hLO-2 inh: -6.0%; Casp1 inh: -4.7%; UbGFP stabilizer: 6.2%; Casp7 inh: -15.9%; ALOX15 inhib: 15.8µM*

Results for S=C(c1ccc(-c2cccc(Cl)c2)o1)N1CCOCC1 ?
15-hLO-2 inh: -20.2%; Casp1 inh: -3.3%; USP2a inh: 21.8%; UbGFP stabilizer: 11.1%; Casp7 inh: -5.8%; ALOX15 inhib: inconclusive

How did CCN1C(=O)/C(=C/N(C)c2ccccc2)OC1=S do in these assays?
15-hLO-2 inh: -2.6%; Casp1 inh: -1.5%; USP2a inh: 1.2%; UbGFP stabilizer: -0.2%; Casp7 inh: -0.6%; ALOX15 inhib: 7.94µM*

How did O=C(Nc1nc(-c2ccc(Cl)s2)cs1)c1cccs1 do in these assays?
15-hLO-2 inh: 7.8%; Casp1 inh: -2.1%; USP2a inh: 21.9%; Casp7 inh: -3.8%; ALOX15 inhib: 25.1µM*

What do the screens show for `Cc1cc(=O)c2c(O)c3c(O)cc(O)c4c5c(O)cc(O)c6c(O)c7c(=O)cc(C)c8c1c2c(c34)c(c65)c78`?
15-hLO-2 inh: 2.51µM*

Results for CSCCOC(=O)C1=C(C)Nc2ccc(C)cc2S1 ?
15-hLO-2 inh: 5.01µM*

Results for Cc1cccc(C)c1NC(=O)Nc1cccs1 ?
15-hLO-2 inh: -24.0%; Casp1 inh: -11.4%; USP2a inh: 23.5%; UbGFP stabilizer: -4.8%; Casp7 inh: -11.4%; ALOX15 inhib: 25.1µM*

How did N=C(N)SCCSC(=N)N do in these assays?
15-hLO-2 inh: 4.5%[11.4 µM]; Casp1 inh: 5.7%[11.5 µM]; UbGFP stabilizer: -1.4%[9.17 µM]; Casp7 inh: 0.6%[11.5 µM]; ALOX15 inhib: -6.3%[11.4 µM]

How did CCN1C=C(Cc2cccs2)C2=C(C1)C(c1cccs1)C(C#N)=C(N)O2 (configuration not stated) do in these assays?
15-hLO-2 inh: 9.4%; Casp1 inh: -15.3%; USP2a inh: 52.1%; UbGFP stabilizer: -9.4%; Casp7 inh: -26.3%; ALOX15 inhib: 10µM*

What do the screens show for `COc1cc(Cl)ccc1NC(=O)COc1ccccc1C(=O)N1CCN(c2ccc(O)cc2)CC1`?
15-hLO-2 inh: inconclusive; Casp1 inh: -3.2%; USP2a inh: 24.2%; UbGFP stabilizer: -2.6%; Casp7 inh: -5.6%; ALOX15 inhib: 25.1µM*
